Screens (PubChem)
This is a sample that favours compounds with a hit; in the whole collection about 1.7% have one here.
GLP-1R inv ag: qHTS of GLP-1 Receptor Inverse Agonists (Inhibition Mode). Potency, µM (doses to about 38.3 µM), for inactives: at the top dose activity change, negative = inhibition, hits mostly inhibitors. 410,000 tested, 1.6% active. HEK293 GLP-1R CRE-luciferase, luminescence, 24 h; GLP-1R form is constitutively active. Glucagon-like peptide 1 receptor (Homo sapiens), P43220; further: on the % scale 0 is the no-effect control and ±100 the full control effect; nearly all actives have a fitted effect of over 55% in size
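Stable HEK293 clone (constitutively active GLP-1R + cAMP-response luciferase); 200 cells/uL plated, 12 h pre-culture, compound 24 hr, 37 deg C/5% CO2; detection reagent 12 min RT; luminescence.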
GLP1R cytotox: qHTS of GLP-1 Receptor Inverse Agonists: Cytotox Screen; HEK293 cAMP-luciferase reporter cells, luminescence, 24 h; Potency, µM (series often up to 38.3 µM), for the others: top-dose activity change, negative = inhibition, actives largely listed as inhibitors; 410,000 tested, 0.13% active; AID 624418, 2012;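 further: loss of luciferase light is scored as toxicity; on the % scale 0 is the no-effect control and ±100 the full control effect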
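Compound-treated cells are incubated 24 hr at 37 deg C under 5% CO2 after a 12 hour attachment period, then luciferase detection reagent is added and luminescence is measured following 12 min at room temperature; lowered signal indicates toxicity.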
PTHR1 agonist: qHTS for PTHR1 Agonists: Primary Screen; Parathyroid hormone/parathyroid hormone-related peptide receptor (Homo sapiens), Q03431; HEK293 GP2 PTHR1 cells, GloSensor cAMP luminescence, 1 h; Potency, µM (series often up to 115 µM), inactives show at the top dose activation, usual class: activators; 410,000 tested, 0.075% active; AID 743266, 2014; further: nearly all actives have a fitted effect of over 55% in size
Target sequence (Q03431 whole entry, looked up): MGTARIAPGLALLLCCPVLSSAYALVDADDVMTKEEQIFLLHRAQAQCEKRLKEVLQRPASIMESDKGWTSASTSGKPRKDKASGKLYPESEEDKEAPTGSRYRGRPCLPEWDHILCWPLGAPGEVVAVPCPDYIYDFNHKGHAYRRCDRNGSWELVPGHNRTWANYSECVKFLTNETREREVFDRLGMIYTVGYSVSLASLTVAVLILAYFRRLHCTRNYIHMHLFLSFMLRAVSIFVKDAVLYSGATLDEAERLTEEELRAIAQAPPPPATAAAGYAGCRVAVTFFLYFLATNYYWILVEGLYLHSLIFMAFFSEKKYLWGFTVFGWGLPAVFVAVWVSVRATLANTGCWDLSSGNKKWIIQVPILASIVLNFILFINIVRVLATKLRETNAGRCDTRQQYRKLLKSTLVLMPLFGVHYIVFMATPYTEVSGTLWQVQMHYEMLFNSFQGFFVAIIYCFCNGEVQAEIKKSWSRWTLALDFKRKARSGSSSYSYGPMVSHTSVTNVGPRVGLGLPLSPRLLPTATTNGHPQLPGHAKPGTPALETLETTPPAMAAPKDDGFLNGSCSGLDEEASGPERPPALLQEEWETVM
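HEK-293-derived GP2 cells expressing PTHR1 and a GloSensor cAMP reporter, 3,000/well, plated overnight, given luciferin plus IBMX (each 0.5 mM as added) for 1 h at 37 °C, then compound for 1 h at 37 °C. Luminescence was read after 15 min at room temperature.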
GLP-1R agonist: qHTS of GLP-1 Receptor Agonists; AID 624172, 2012; 380,000 tested, 0.007% active; Potency, µM (top dose mostly 45.6 µM), for the others: at the highest dose activation, usual class: activators; HEK293 GLP-1R CRE-luciferase, luminescence, 4-6 h; cells express a hypersensitive GLP-1R form; Glucagon-like peptide 1 receptor (Homo sapiens), P43220; further: % of control where 0% means no effect
* hit, by the source's call; i = inactive; ? = inconclusive; . = not tested or not shown; [ ] = remark or other dose. The call rests on the fitted dose curve; in most records, active means well fitted curve in the direction sought with a large enough effect; inconclusive means small, poorly fitted or top-dose-only effect, or another doubt; inactive means no such curve, though single readings can be large; an effect the other way counts as inactive or inconclusive. Potency means the concentration at half of the fitted maximal effect.

SMILES	GLP-1R inv ag	GLP1R cytotox	PTHR1 agonist	GLP-1R agonist
CC1(c2ccccc2)NC(=O)N(CC(=O)NNC(=O)c2cccc(Cl)c2)C1=O (configuration not stated)	-6.3%	0.1%	-23.2%	-6.5%
Cc1ccc(C(=O)c2ccccc2C(=O)OCC(=O)Nc2ccc(SC(F)F)cc2)cc1	8.91µM*	7.4%	-20.6%	-6.8%
O=C(N/N=C/c1ccc(Cl)cc1Cl)c1n[nH]c2c1CCCC2	?	?	i	0.9%
Cc1ccc(C(=O)Nc2ncc3c(Cl)cccc3n2)cc1	7.08µM*	-23.9%	i	-32.7%
COc1cccc(C(=O)NC(=S)Nc2ccccc2N2CCCCC2)c1	5.62µM*	0.0%	i	15.9%
COc1ccc(C(=O)NCCn2cc(SCc3c(F)cccc3Cl)c3ccccc32)cc1	?	4.7%	-59.3%	-4.0%
Cc1cccc(-c2nc3c(cnn3-c3ccccc3)c(=O)n2-c2ccc(Br)cc2)c1	?	-6.8%	i	.
COc1cccc(/C=N/NC(=O)Cn2nc(C)c([N+](=O)[O-])c2C)c1O	-17.0%	15.0%[1.53 µM]	-6.9%	-10.6%
CN1CCN(CCNC(=O)c2ccc3nc(-c4ccc(F)cc4)c(-c4ccc(F)cc4)nc3c2)CC1	5.62µM*	?	-22.1%	18.4%
O=C(O)CSc1nnc(-c2ccc(O)cc2)o1	11.5%	-6.8%	i	-2.0%
CCOC(=O)c1ccc(Nc2nc(-c3cccnc3)nc3ccccc23)cc1	8.91µM*	-8.5%	-9.1%[57.5 µM]	4.4%
Clc1cccc(N/N=C/c2ccc(N3CCOCC3)s2)c1	2.82µM*	?	-24.2%	2.4%
OCCCNCc1cccc2ccccc12	-4.2%	19.4%	i	-5.2%
CC(C)(Oc1ccc(Cl)cc1)C(=O)N(Cc1ccccc1)c1ccccn1	10µM*	2.3%	-40.4%	-1.8%
Cc1ccc(NC(=O)CSCC(=O)N(C)Cc2ccc(Cl)c(Cl)c2)cc1	?	-27.4%	-14.1%	3.2%
Cc1ccc(C(=O)N2CCc3cc4c(cc3C2C)OCCCO4)cc1 (configuration not stated)	11.2µM*	-20.7%	-74.4%	-1.1%
COc1ccc2c(c1)CCc1c(C(=O)N3CCOCC3)noc1-2	?	-21.0%	-44.2%[57.5 µM]	-1.7%
COc1ccc(S(=O)(=O)Nc2cc3c(C(C)=O)c(C)oc3c3ccccc23)cc1	?	?	i	4.8%
CN1CCN(S(=O)(=O)c2ccc(Cl)cc2)CC1	0.5%	-8.9%	-40.7%	-5.9%
CCCCOC(=O)c1ccc(NC(=O)Cc2coc3ccc(C(C)C)cc23)cc1	7.94µM*	?	-84.9%	.
Cc1ccc(Cl)cc1N1CCN(C(CC(C)C)c2nnnn2CC2CCCO2)CC1 (configuration not stated)	-2.9%	-0.7%	i	-17.6%
O=C(NNc1ccc([N+](=O)[O-])cc1)c1ccccc1F	?	?	i	-0.8%
COc1ccc2nc3oc(C(=O)Nc4cccc(C(F)(F)F)c4)cc3cc2c1	10.0%	6.2%	i	.
CCc1ccc(-c2nc(CN3CCC(C(=O)NCCN(CC)c4ccccc4)CC3)c(C)o2)cc1	?	-18.1%	-17.0%	-0.6%
Oc1ccccc1CNCCCNCc1ccccc1O	8.91µM*	?	-2.9%	-2.7%
Cc1noc(C)c1C(=O)OCC(=O)Nc1ccc(N2CCOCC2)cc1	0.8%	-1.1%	17.8µM*	-5.0%
Cc1ccc(-n2ncc3c(NCCc4ccccc4)ncnc32)cc1Cl	10.3%	1.4%	-19.7%	.
